The list is not random: actives were taken first. Their share in the collection is about 11%.
AmpC no deterg = blocks E. coli AmpC beta-lactamase in detergent-free assay. 0.52% of 330,000 active. P00811. AmpC nitrocefin hydrolysis, absorbance 480 nm, 0.0001% Triton. Potency, µM (doses to about 57.1 µM), hits mostly inhibitors; note: nearly all actives have a fitted effect of over 20% in size
Target sequence (P00811 whole entry, looked up): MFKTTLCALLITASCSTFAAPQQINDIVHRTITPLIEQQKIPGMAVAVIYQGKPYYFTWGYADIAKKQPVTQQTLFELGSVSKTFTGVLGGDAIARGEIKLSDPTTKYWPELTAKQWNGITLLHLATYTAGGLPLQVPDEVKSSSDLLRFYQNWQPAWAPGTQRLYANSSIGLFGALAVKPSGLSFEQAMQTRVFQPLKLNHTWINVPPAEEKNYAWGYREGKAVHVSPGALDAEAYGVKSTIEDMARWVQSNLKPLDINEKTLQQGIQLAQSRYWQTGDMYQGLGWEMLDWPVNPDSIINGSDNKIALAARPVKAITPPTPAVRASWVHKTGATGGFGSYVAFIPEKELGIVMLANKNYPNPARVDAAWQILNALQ
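AmpC (5.3 nM in the dispensed reagent) in 20 mM phosphate pH 7.0 with 0.01% (detergent screen) or 0.0001% Triton X-100 was preincubated with compounds for 15 min at room temperature. Nitrocefin was then added from an 800 uM solution, and hydrolysis was followed at 480 nm.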
HCV inh = inhibitors of hepatitis C virus infection | Potency, µM (top dose mostly 41.8 µM), actives largely listed as inhibitors | AID 651820 | Huh7.5.1 HCVcc-Cre infection, luciferase reporter, 44 h | 3.4% of 340,000 active
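Infectious HCVcc-Cre (~0.5 moi) was added to cells just after compound, with cells seeded 4 h earlier at 1,000 per well. Luciferase activity after 44 h culture reported infection; substrate was incubated 15 min at room temperature before reading.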
Pf growth 48h = inhibits P. falciparum growth in the first generation, 48 h | 5.9% of 310,000 active | AID 504832 | P. falciparum luciferase growth in erythrocytes, 48 h | Potency, µM (highest dose often 28.7 µM), most hits filed as inhibitors
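Cell-based growth assay: transgenic P. falciparum expressing firefly luciferase, cultured in red cells within RPMI 1640 containing 0.5% w/v Albumax, 24 mM bicarbonate and gentamycin. A drop in luciferase activity indicates inhibition.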
AmpC inh detg = AmpC beta-lactamase inhibition with detergent present | P00811 | Potency, µM (doses to about 114 µM), most hits filed as inhibitors | AmpC hydrolysis of nitrocefin, absorbance 480 nm, 0.01% Triton | 0.041% of 370,000 active; note: nearly all actives have a fitted effect of over 25% in size
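AmpC (5.3 nM in the dispensed reagent) in 20 mM phosphate pH 7.0 with 0.01% (detergent screen) or 0.0001% Triton X-100 was preincubated with compounds for 15 min at room temperature. Nitrocefin was then added from an 800 uM solution, and hydrolysis was followed at 480 nm.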
Pf growth 96h = inhibits malaria parasite growth, 96 h; P. falciparum luciferase reporter growth, 96 h; Potency, µM (series often up to 28.7 µM), usual class: inhibitors; 6.9% of 320,000 active; AID 504834
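Plates of compound plus infected erythrocytes (2% hematocrit, 0.05% parasitemia final) incubate 96 hours, 37 C, 5% CO2. Detection reagent added; reduced luminescence from the parasites' luciferase reporter flags inhibition.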
AMA1-RON2 inh = AMA1-RON2 (P. falciparum) interaction inhibition. AlphaScreen AMA1-biotinylated RON2 peptide binding. Potency, µM (titrated, usually from 58.2 µM), actives largely listed as inhibitors. AID 720542. 0.2% of 360,000 active; note: nearly all actives have a fitted effect of over 45% in size
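AMA1 (3D7) with his tag at 25 nM final met compounds first, then biotinylated RON2 peptide at 25 nM; detection used donor plus acceptor beads, 10 µg/mL apiece, read by AlphaScreen after 30 min at room temperature.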
Numbers stand for hits; – = inactive; ? = inconclusive; · = no result shown; ! = not confirmed by another sample. Calls come from the whole dose curve; as a rule, active = well fitted curve in the direction sought with a large enough effect; inconclusive = small, poorly fitted or top-dose-only effect, or another doubt; inactive = no such curve, though single readings can be large; an effect the other way counts as inactive or inconclusive.

SMILES | AmpC no deterg | HCV inh | Pf growth 48h | AmpC inh detg | Pf growth 96h | AMA1-RON2 inh
CCC(C)[C@@H](NC(=O)OC(C)(C)C)c1nnc(S(=O)(=O)Cc2cccc(C)c2)o1 (stereo partly drawn) | 14µM | ? | – | 18µM | – | –
CCOc1ccccc1C(=O)N1CCN(CCc2ccccn2)CC1 | · | · | · | – | · | ·
CC(C)CCN(Cc1ccco1)C(=O)c1cc2c(Cl)nc3ccccc3c2s1 | · | · | · | – | · | ·
O=S(=O)(NCc1csc(-c2cccnc2)n1)c1ccc2c(c1)OCCO2 | – | – | – | ? | 2.9µM | –
Brc1cc2c(cc1CN1CCN(c3ccccc3)CC1)OCCO2 | – | – | – | – | – | 7.94µM
CCc1ccccc1NC(=O)CSc1nnc(-c2cc(OC)c(OC)c(OC)c2)o1 | · | · | · | – | · | ·
COc1cc2[nH]c(=O)n(CCC(=O)N3CCN(c4cc(Cl)ccc4C)CC3)c(=O)c2cc1OC | – | ? | 12µM | – | – | –
CSc1nc(C)c2cc(C)oc2n1 | – | – | – | ? | 0.37µM | –
CN(C)S(=O)(=O)c1cc(NC(=O)c2ccc(-n3ccnc3)c([N+](=O)[O-])c2)ccc1Cl | – | ? | 8.28µM | – | ? | –
CCC(=N\NC(=O)COc1ccccc1OC)/C(CC)=N/NC(=O)COc1ccccc1OC | – | ? | 9.3µM | – | ? | –
COc1ccc(CCNC(=O)c2ccc3c(c2)c(C)c(C)n3Cc2ccccc2)c(OC)c1OC | · | · | · | – | · | ·
O=C(CN(c1ccc(F)cc1)S(=O)(=O)c1ccc2c(c1)OCCO2)N1CCOCC1 | – | – | – | ? | 1µM | –
CCOc1ccc(CNC(=O)c2cnc3sc(N4CCOCC4)nn3c2=O)cc1OC | · | · | · | – | · | ·
Cc1ccc(S(=O)(=O)N(CC(=O)N2CCC(C)CC2)c2ccccc2)cc1 | – | – | 12µM | – | – | –
Cc1ccc(OCC(=O)N/N=C/c2ccco2)cc1 | – | – | · | ? | – | –
COc1ccc(/C=N/Nc2nc3ccccc3[nH]2)c(OC)c1OC | – | – | ? | – | 4.15µM | –
Cc1cc(Cl)ccc1OCC(=O)Nc1ccc2oc(=O)ccc2c1 | – | ? | – | ? | 12µM | –
CN(C)S(=O)(=O)c1ccc(/C(O)=C2/C(=O)C(=O)N(Cc3cccnc3)C2c2ccco2)cc1 (stereo not drawn) | – | – | – | ? | 8.3µM | –
Cc1oc2c(c(C)cc3oc(=O)c(CC(=O)NCCc4ccccc4F)c(C)c32)c1C | · | · | · | – | · | ·
COc1ccc(C(c2nnnn2C(C)(C)C)N2CCN(c3nc4ccccc4s3)CC2)cc1OC (stereo not drawn) | – | – | 5.22µM | – | ? | –
Cc1nn(S(=O)(=O)c2ccc(C(C)C)cc2)c(C)c1S(=O)(=O)N1CCCCC1 | · | · | · | – | · | ·
O=C(Cc1ccccc1)Nc1ccc(N2CCOCC2)cc1N1CCOCC1 | – | – | – | – | – | –
CC1CC(C)CN(C(=O)c2ccc(CSc3nc4ccncc4[nH]3)cc2)C1 (stereo not drawn) | – | ? | – | – | – | –
Cc1ccc2nc(-c3ccccc3)cc(C(=O)N3CCc4ccccc4C3)c2c1 | – | ? | 9.3µM | – | 12µM | –
COc1ccc(-c2csc(Nc3ccccc3)[n+]2Cc2ccccc2)cc1 | – | ? | – | – | 13µM | ?
CC(=O)O[C@]1(C(C)=O)CC[C@H]2[C@@H]3C=C(Cl)C4=CC(=O)CC[C@]4(C)[C@H]3CC[C@@]21C | – | ? | 11.7µM | – | ? | –
C=Cc1ccc(Cn2c(C(=O)O)c(CNCc3ccccc3)c3ccc(OC)cc32)cc1 | · | · | · | – | · | ·
COc1ccccc1NS(=O)(=O)c1cccc(C(=O)N/N=C2\CC(=O)CC(C)(C)C2)c1 | – | – | 13µM | – | ? | –
O=[N+]([O-])c1ccc(C2Nc3cccc4cccc(c34)N2)cc1 | – | – | – | ? | 13µM | ?
Cc1ccc(C)c(N2CCN(C(=O)c3cc4c(=O)n(Cc5ccco5)ccc4nc3C)CC2)c1 | · | · | · | – | · | ·

Screening results deposited in PubChem BioAssay by National Center for Advancing Translational Sciences (NCATS).
